Data: PubChem BioAssay (EPA / NIEHS)
Active and inactive are the calls of the source. The calls were made as follows: active = hit-call score of the fitted dose curve at least 0.9, where 1 is the maximum; inactive = score below 0.9.

Key:
[1] = read-out: Cyclin D2 (CCND2), CCND2 (gene 894); experiment: LTEA_HepaRG_CCND2: Life Technologies and Expression Analysis (LTEA) Assay for Cyclin D2 (CCND2) using HepaRG (AID 2283449); conditions: mRNA level, 48 h; actives raise or lower the signal
How it was run: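 Read-out is CCND2 mRNA level measured by qRT-PCR in human HepaRG liver cells and normalised to three housekeeping genes. Chemicals were applied for 48 h at up to 100 uM, with gain or loss fitted relative to 0.5% DMSO.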

[2] = read-out: Cyclin Dependent Kinase Inhibitor 1A (CDKN1A), CDKN1A (gene 1026); experiment: LTEA_HepaRG_CDKN1A: Life Technologies and Expression Analysis (LTEA) Assay for Cyclin Dependent Kinase Inhibitor 1A (CDKN1A) using HepaRG (AID 2283450); conditions: mRNA level, 48 h; actives raise or lower the signal
How it was run: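 Differentiated human HepaRG cells, pre-cultured 48 h, were exposed in duplicate for 48 h in serum-free induction medium to eight half-log concentrations up to 100 uM (0.5% DMSO). CDKN1A mRNA was measured by qRT-PCR, normalized to ACTB/GAPDH/POLR2A, bidirectionally fitted versus DMSO.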

[3] = read-out: Cyclin D1 (CCND1), CCND1 (gene 595); experiment: LTEA_HepaRG_CCND1: Life Technologies and Expression Analysis (LTEA) Assay for Cyclin D1 (CCND1) using HepaRG (AID 2283451); conditions: mRNA level, 48 h; actives raise or lower the signal;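 as to AC50: TaqMan qRT-PCR transcript level normalised to ACTB GAPDH and POLR2A housekeeping genes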
How it was run: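 Differentiated human HepaRG cells in serum-free induction medium were exposed 48 h to eight half-log concentrations up to 100 uM in 0.5% DMSO; mRNA quantified by TaqMan qRT-PCR, normalized to ACTB, GAPDH, POLR2A, fitted bidirectionally versus DMSO.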

[4] = read-out: catalase (CAT), CAT (gene 847); experiment: LTEA_HepaRG_CAT: Life Technologies and Expression Analysis (LTEA) Assay for catalase (CAT) using HepaRG (AID 2283452); conditions: mRNA level, 48 h; actives raise or lower the signal;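 as to AC50: TaqMan qRT-PCR signal normalized to ACTB GAPDH and POLR2A housekeeping genes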
How it was run: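 Expression of CAT was quantified by TaqMan qRT-PCR with ACTB/GAPDH/POLR2A normalization after 48 h chemical exposure of HepaRG. Eight-point half-log series, top 100 uM, in 0.5% DMSO; gain or loss fitted against vehicle.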

[5] = read-out: flavin-containing dimethylaniline monooxygenases 3 (FMO3), FMO3 (gene 2328); experiment: LTEA_HepaRG_FMO3: Life Technologies and Expression Analysis (LTEA) Assay for flavin-containing dimethylaniline monooxygenases 3 (FMO3) using HepaRG (AID 2283453); conditions: mRNA level, 48 h; actives raise or lower the signal;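 as to AC50: FMO3 transcript by TaqMan qRT-PCR normalized to ACTB GAPDH and POLR2A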
How it was run: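 HepaRG, 48 h exposure, 8-pt half-log series from 100 uM, 0.5% DMSO vehicle, duplicates; FMO3 transcript by Fluidigm TaqMan qRT-PCR, housekeeping-normalized; gain/loss fit vs DMSO.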

[6] = read-out: Cytochrome P450 (CYP1A1), CYP1A1 (gene 1543); experiment: LTEA_HepaRG_CYP1A1: Life Technologies and Expression Analysis (LTEA) Assay for Cytochrome P450 (CYP1A1) using HepaRG (AID 2283454); conditions: mRNA level, 48 h; actives raise or lower the signal
How it was run: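 Differentiated HepaRG cells in serum-free induction medium were exposed in duplicate for 48 h to eight half-log concentrations up to 100 uM in 0.5% DMSO. CYP1A1 mRNA was quantified by TaqMan qRT-PCR, normalized to ACTB, GAPDH and POLR2A.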

[7] = read-out: CFLAR gene, CFLAR (gene 8837); experiment: LTEA_HepaRG_CFLAR: Life Technologies and Expression Analysis (LTEA) Assay for CFLAR gene using HepaRG (AID 2283455); conditions: mRNA level, 48 h; actives raise or lower the signal
How it was run: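 HepaRG, 48 h exposure, 8-pt conc-response (100 uM top, half-log), 0.5% DMSO vehicle, duplicates. CFLAR expression by qRT-PCR; ACTB/GAPDH/POLR2A normalization; gain or loss fit vs DMSO baseline.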

[8] = read-out: Forkhead box O1 (FOXO1), FOXO1 (gene 2308); experiment: LTEA_HepaRG_FOXO1: Life Technologies and Expression Analysis (LTEA) Assay for Forkhead box O1 (FOXO1) using HepaRG (AID 2283456); conditions: mRNA level, 48 h; actives raise or lower the signal
How it was run: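 Readout is FOXO1 transcript level by multiplexed qRT-PCR against three housekeeping genes, curve-fitted in both directions relative to 0.5% DMSO vehicle. Human HepaRG cultures received chemicals for 48 h, up to 100 uM in half-log steps.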

[9] = read-out: growth arrest and DNA damage 45 (GADD45A), GADD45A (gene 1647); experiment: LTEA_HepaRG_GADD45A: Life Technologies and Expression Analysis (LTEA) Assay for growth arrest and DNA damage 45 (GADD45A) using HepaRG (AID 2283458); conditions: mRNA level, 48 h; actives raise or lower the signal
How it was run: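 Differentiated HepaRG cells were exposed in duplicate for 48 h in serum-free induction medium to 8-point half-log concentrations up to 100 uM in 0.5% DMSO. GADD45A mRNA was measured by TaqMan qRT-PCR, normalized to ACTB, GAPDH and POLR2A, with bidirectional fitting versus DMSO.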

[10] = CEETOX_H295R_TESTO: CeeTox H295R High-throughput Steroidogenesis Assay for Testosterone (TESTO) (AID 2283457); conditions: actives raise or lower the signal;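 as to AC50: cells exposed to chemicals for 48 h before medium collection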
Experimental: CEETOX_H295R is a cell-based, multiplexed-readout assay that uses H295R, a human adrenal gland cell line, with measurements taken at 48 hours after chemical dosing in a 96-well plate.CEETOX_H295R_TESTO is one of 23 assay component(s) measured or calculated from the CEETOX_H295R assay. It is designed to make measurements of hormone induction, a form of inducible reporter, as detected with […] by HPLC-MS-MS technology.Data from the assay component CEETOX_H295R_TESTO was analyzed into 1 assay endpoint. This assay endpoint, CEETOX_H295R_TESTO, was analyzed with bidirectional fitting relative to DMSO as the negative control and baseline of activity. Using a type of inducible reporter, gain or loss-of-signal activity using HPLC-MS-MS was used to understand synthesis of Testosterone in H295R cell line at 48hr of chemical exposure. To generalize the intended target to other relatable targets, this assay endpoint is annotated to the steroid hormone intended target family, where the subfamily is androgens.
Cell culture and media preparation procedures were conducted in accordance with OECD Test No. 456 guidelines, with minor modifications. H295R cells (ATCC CRL-2128) were expanded for 5 passages and frozen in batches in liquid nitrogen. Prior to the steroidogenesis assay, H295R cells were thawed and passed at least 4 times. The maximum passage was 10. Cells were maintained in a 1:1 mixture of DMEM/F12 supplemented with 5ml/L ITS+ Premix (BD Bioscience) and 12.5 ml/L Nu-Serum (BD Bioscience). After seeding cells into 96-well plates at 50-60% confluency, cells were allowed to adhere overnight. […] Test chemicals were incubated for 48 hours, then the medium was removed and split into 2 vials containing approximately 75uL each, and stored at -80 C prior to hormone analysis. For steroid quantification, media samples were shipped to OpAns, LLC (Durham, NC) on dry ice, and samples were thawed to room temperature prior to liquid-liquid extraction. Steroid hormones were extracted from media samples using methyl tertbutyl ether (MTBE). An extra derivatization with dansyl chloride was included for estrogen (estrone and estradiol) detection only. Steroid hormones were separated by HPLC, eluted using a reverse phase C18 gradient with electrospray positive ionization, followed by quantification by tandem mass spectrometry (MS/MS). Data were acquired on a MassHunter Workstation Acquisition version B03.01 (Agilent Technologies, Inc.) and processed using MassHunter Quantitative Analysis for QQQ. Accuracy was determined for each hormone analyte from 3 standards to determine upper and lower limits of quantification (ULOQ and LLOQ, respectively) using a 7-point standard curve. Precision and accuracy of the extraction and quantification methods were calculated as the percent relative standard deviation (%RSD) of the spiked standards and percent spiked standard recovered, respectively. […] Test medium was removed following chemical exposure, and cell viability was evaluated in the same wells by MTT. MTT procedures were as follows: after removal of test medium, 500 uL of 0.5 mg/ml of 3-[4,5-dimethylthiazol-2-y]2,5-diphenyltetrazoliumbromide solution was added to the cells. Following a 4-hour incubation at 37 C and 5% CO2 to allow formazan-crystal formation, the MTT solution was removed and blue formazan salt crystals were solubilized using 500uL anhydrous isopropanol with shaking for 20 minutes. Absorbance was read at 570 and 650nm using a Packard Fusion microplate reader. Background correction of absorbance units was used to determine percent change relative to controls. […] When a test chemical reduced cell viability to 20% - 70%, the test chemical was diluted 10-fold and re-evaluated, but if cell viability was <20%, then the test chemical was diluted 100-fold and re-evaluated. Test chemical dilutions were made until cell viability was >/=70%. MTT assays were also conducted for duplicates of all concentrations of chemicals tested in concentration-response studies. […]

Structure (SMILES) | outcome [1] | outcome [2] | outcome [3] | outcome [4] | outcome [5] | AC50 [6] | outcome [7] | outcome [8] | outcome [9] | AC50 [3] | AC50 [4] | AC50 [5] | AC50 [9] | AC50 [10] | outcome [10]
CC(C)CC(C)(O)C#CC(C)(O)CC(C)C (stereo not drawn) | inactive | inactive | inactive | inactive | inactive | 50 µM (active) | inactive | inactive | inactive |  |  |  |  |  | 
CCCC(=O)OCC | inactive | inactive | inactive | inactive | inactive | 50 µM (active) | inactive | inactive | inactive |  |  |  |  |  | 
CC(O)CN(CCN(CC(C)O)CC(C)O)CC(C)O (stereo not drawn) | inactive | inactive |  | inactive | inactive | 50 µM (active) | inactive | inactive | inactive | 12.5 µM (active) |  |  |  |  | 
COc1ccc(/C=C/S(=O)(=O)NC(=O)c2ccc(C)cc2Cl)cc1 | inactive | inactive | inactive | inactive | inactive | 50 µM (active) | inactive | inactive | inactive |  |  |  |  |  | 
O=C(OC[C@H]1O[C@@H](OC(=O)c2cc(O)c(O)c(OC(=O)c3cc(O)c(O)c(O)c3)c2)[C@H](OC(=O)c2cc(O)c(O)c(OC(=O)c3cc(O)c(O)c(O)c3)c2)[C@@H](OC(=O)c2cc(O)c(O)c(OC(=O)c3cc(O)c(O)c(O)c3)c2)[C@@H]1OC(=O)c1cc(O)c(O)c(OC(=O)c2cc(O)c(O)c(O)c2)c1)c1cc(O)c(O)c(OC(=O)c2cc(O)c(O)c(O)c2)c1 | inactive | inactive | inactive |  |  | 9.36 µM (active) | inactive | inactive |  |  | 15.2 µM (active) | 9.23 µM (active) | 3.26 µM (active) |  | 
Cc1ccc(C)c(O)c1 | inactive | inactive | inactive | inactive | inactive | 51.2 µM (active) | inactive | inactive | inactive |  |  |  |  |  | 
Nc1ccc(Nc2ccccc2)cc1 | inactive | inactive | inactive | inactive |  | 10.9 µM (active) | inactive | inactive | inactive |  |  | 50 µM (active) |  |  | 
C=CC(=C)CCC=C(C)C | inactive | inactive | inactive | inactive | inactive | 35 µM (active) | inactive | inactive | inactive |  |  |  |  |  | 
CC(C)(O)c1coc(S(=O)(=O)NC(=O)Nc2c3c(cc4c2CCC4)CCC3)c1 | inactive | inactive | inactive | inactive | inactive | 50 µM (active) | inactive | inactive | inactive |  |  |  |  |  | 
Cn1c(=O)cc(Oc2ccc(F)cc2F)c2cnc(NCC(C)(C)O)nc21 | inactive | inactive |  | inactive | inactive | 11.9 µM (active) | inactive | inactive | inactive | 17 µM (active) |  |  |  |  | 
O=C(O)c1cccc(Oc2ccccc2)c1 | inactive | inactive | inactive | inactive | inactive | 37.9 µM (active) | inactive | inactive | inactive |  |  |  |  |  | 
Clc1nc(Cl)c(Cl)c(Cl)c1Cl | inactive | inactive | inactive | inactive | inactive | 74.4 µM (active) | inactive | inactive | inactive |  |  |  |  |  | 
CCOC(=O)c1ccc(C2CCC(NC[C@H](O)COc3ccc(O)c(NS(C)(=O)=O)c3)CC2)cc1 (stereo partly drawn) | inactive | inactive | inactive | inactive | inactive | 73.3 µM (active) | inactive | inactive | inactive |  |  |  |  |  | 
CC(C)CCCCCCCOC(=O)CCCCC(=O)OCCCCCCCC(C)C | inactive | inactive | inactive | inactive | inactive | 50 µM (active) | inactive | inactive | inactive |  |  |  |  |  | 
Oc1ccc2c(c1)-c1ccccc1C2 |  |  |  |  |  |  |  |  |  |  |  |  |  | 38.5 µM (active) | 
Cc1ccc(O)cc1 |  |  |  |  |  |  |  |  |  |  |  |  |  |  | inactive
